# Sampled rows, rich in hits. Any-hit rate of the full collection: about 3.9%.
# Vc quorum ag-1: inducers of Vibrio cholerae quorum light production without autoinducers, primary screen, BH1578 luxS cqsA deficient, single point; V. cholerae BH1578 lux reporter, luminescence, 6 h; activation, % at 18.7 µM; 350,000 compounds, 0.16% hits; AID 588436, 2011; in the data active means activation mostly above about 9.7%, no sharp cut-off
# CCHF vOTU inh-1: CCHFV vOTU protease inhibitors, primary screen, biochemical, Pep-AMC substrate, fluorescence; Crimean-Congo hemorrhagic fever virus L polyprotein viral ovarian tumor (vOTU) protease …; inhibition, % at 11.5 µM; 370,000 compounds, 0.55% hits
# GDH-TPI counter-1: GDH-TPI coupling enzyme inhibitors, primary screen, artefact control for M. tuberculosis FBA inhibitor project, biochemical, absorbance, full deck. GDH-TPI coupled enzyme counterscreen, NADH absorbance. inhibition, % at 4.8 µM. 360,000 compounds, 1.2% hits. AID 588335, 2011
# FBA Mtb inh: Mtb FBA enzyme inhibitors, primary screen, biochemical, fluorescence, strain H37Rv; Fructose-bisphosphate aldolase (Mycobacterium tuberculosis (strain ATCC 25618 / H37Rv)), …; purified M. tuberculosis FBA, fluorescence read-out; inhibition, % at 1 µM; 360,000 compounds, 2.3% hits; in the data active means inhibition above about 27%
# Target sequence (P9WQA3 whole entry, looked up): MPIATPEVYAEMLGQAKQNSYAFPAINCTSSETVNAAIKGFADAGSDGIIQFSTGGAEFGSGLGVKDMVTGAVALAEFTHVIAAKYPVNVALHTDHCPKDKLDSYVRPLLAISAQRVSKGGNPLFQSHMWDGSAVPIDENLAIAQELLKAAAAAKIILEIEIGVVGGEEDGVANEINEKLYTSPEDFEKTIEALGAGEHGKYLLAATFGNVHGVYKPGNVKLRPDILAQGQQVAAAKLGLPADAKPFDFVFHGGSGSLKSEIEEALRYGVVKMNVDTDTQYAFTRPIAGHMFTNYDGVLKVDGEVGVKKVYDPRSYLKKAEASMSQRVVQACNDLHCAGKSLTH
# Vc quorum ag-2: V. cholerae lux activation without autoinducers – BH1578 luxS cqsA deficient, cherry-pick, plate reader, dose response; shares compounds with Vc quorum ag-1; AID 602243, 2012; activation, % at 50 µM; 620 tested, under 10 active; V. cholerae BH1578 lux reporter, luminescence, 6 h; call rule not given here
# Mtb FBA confirm: M. tuberculosis aldolase blockers, biochemical, fluorescence, strain H37Rv, confirmation | shares compounds with FBA Mtb inh | purified M. tuberculosis FBA, fluorescence read-out | inhibition, % at 1 µM | 5,600 compounds, 78% hits | AID 651616, 2012; in the data active means inhibition above about 27%
# GDH-TPI counter-2: GDH-TPI coupling enzyme inhibitors, artefact control for M. tuberculosis FBA inhibitor project, biochemical, fluorescence, high throughput; inhibition, % at 1 µM; GDH-TPI coupled enzyme counterscreen; 5,600 compounds, 81% hits; shares compounds with FBA Mtb inh; AID 652141, 2013; in the data active means inhibition above about 10%
# CCHF vOTU inh-2: CCHFV vOTU protease inhibitors, confirmation, biochemical, Pep-AMC substrate, fluorescence | shares compounds with CCHF vOTU inh-1 | inhibition, % at 11.5 µM | Recombinant CCHFV vOTU | 1,900 compounds, 17% hits
# Numbers stand for hits; . = inactive; / = no result given; + = active, no number. Unless noted, no stated cut-off is given here; in the data, active means inhibition above about 30%; inactive means the rest.
SMILES,Vc quorum ag-1,CCHF vOTU inh-1,GDH-TPI counter-1,FBA Mtb inh,Vc quorum ag-2,others
COC(=O)C1=CN(CCOC23CC4CC(CC(C4)C2)C3)C=C(C(=O)OC)C1c1ccsc1,.,.,.,63,/,Mtb FBA confirm=101;GDH-TPI counter-2=85
CCOCCCN(C(=O)CCC(=O)Nc1cc(C)on1)C(C(=O)NC(C)(C)CC)c1cccc(OC)c1OC (stereo not drawn),.,.,.,.,/,
COCCCNC(=S)Nc1ccc2nc(N3CCOCC3)cc(C)c2c1,.,.,.,.,/,
CCN(CC)S(=O)(=O)c1ccc(Cl)c(NC(=O)COC(=O)c2c(C)noc2C)c1,.,.,.,.,/,
COc1ccc(-c2ccc(-c3nnc(Cc4ccc(OC)c(OC)c4)o3)cc2)cc1,.,.,.,39,.,Mtb FBA confirm=.;GDH-TPI counter-2=.
Cc1cc(N(C)Cc2ccccc2)nc(-c2ccccc2)n1,.,.,.,.,/,
O=C(NNC(=O)C1C2CCCCC21)c1coc(=O)c(Br)c1 (stereo not drawn),.,.,.,54,/,Mtb FBA confirm=86;GDH-TPI counter-2=50
CCCc1cc(Nc2ccccc2OCC)n2ncnc2n1,.,.,.,.,.,
CC1CCCCN1C(=O)Cn1cc(C#N)c2ccccc21 (stereo not drawn),.,.,.,.,/,
COc1ccc(CCNC(=O)Cn2c(=O)c3cccn3c3cccnc32)c(OC)c1OC,.,.,.,.,/,
COc1cccc(Cn2c(C(C)n3c(-c4cnccn4)nc4ccccc43)nc3ccccc32)c1 (stereo not drawn),/,.,/,/,/,
COc1cccc(C2C(C#N)=C(C)NC3=C2C(=O)CC(C)(C)C3)c1 (stereo not drawn),.,.,.,93,/,Mtb FBA confirm=+;GDH-TPI counter-2=183
CC(=O)c1c(C)nc2ccccc2c1N,.,.,.,.,/,
Cc1ccc(C)c(N2CCN(C(c3ccc(N(C)C)cc3)c3nnnn3C(C)(C)C)CC2)c1 (stereo not drawn),38,.,.,.,.,
CCCC1(c2ccccc2)NC(=O)N(CC(=O)c2[nH]c(C)c(C(=O)OCC)c2C)C1=O (stereo not drawn),.,.,.,.,/,
COc1cc(C2C(C#N)=C(N)Oc3cc(C)n(CC4CCCO4)c(=O)c32)cc2c1OCO2 (stereo not drawn),.,.,.,.,/,
CCCOc1ccc(-c2nc(C#N)c(N3CCN(CC)CC3)o2)cc1,.,.,.,44,.,Mtb FBA confirm=+;GDH-TPI counter-2=+
COc1ccc2cc(C(=O)NCCc3ccccc3)[nH]c2c1,.,.,.,.,/,
Cc1ccc(C(=O)COc2cc(C)nc3nncn23)cc1,923,.,.,.,.,
Cc1cccn2c(=O)c(C=Nc3ccccc3)c(NCCO)nc12,.,.,.,39,/,Mtb FBA confirm=.;GDH-TPI counter-2=.
Cc1cc(C)cc(NC(=O)Cn2ncn3c(cc4ccccc43)c2=O)c1,18,.,.,.,.,
Cn1c(C(=O)OC(C(=O)NCC2CCCO2)c2cccnc2)cc2sccc21 (stereo not drawn),.,.,.,.,/,
Cc1onc(-c2ccccc2)c1C(=O)n1cccn1,22,.,.,.,.,
Cc1cc(N2CCOCC2)n2cc(-c3ccccc3)nc2n1,.,.,.,.,/,
CCN(CC)C(=O)c1sc(NC(=O)Cc2ccc(OC)cc2)c(C#N)c1C,17,.,.,.,.,
SMILES,Vc quorum ag-1,CCHF vOTU inh-1,GDH-TPI counter-1,FBA Mtb inh,Vc quorum ag-2,others
COC(=O)c1ccc(-c2nc3cc(Cl)c(N)cc3s2)cc1,25,43,.,.,.,CCHF vOTU inh-2=.
CCN(CCNC(=O)Cn1c(=O)sc2ccccc21)c1ccccc1,.,.,.,.,/,
Cc1cccc(OC(C)C(=O)NC2CCS(=O)(=O)C2)c1C (stereo not drawn),.,/,.,88,.,Mtb FBA confirm=119;GDH-TPI counter-2=83
CCC(Oc1ccccc1)C(=O)Nc1ccc(-c2nnc(-c3ccco3)o2)cc1 (stereo not drawn),17,.,.,43,.,Mtb FBA confirm=.;GDH-TPI counter-2=.
Cc1cccc(C(=O)NCCCn2ccnc2)c1C,.,.,.,.,/,
c1ccc(-c2ccc(CN3Cc4ccccc4-n4nncc4C3)cc2)cc1,249,.,.,.,.,
O=C(CSc1nc2ccccc2o1)N/N=C/c1ccccc1,.,.,.,.,/,
Cc1c(Cc2ccccc2)c(=O)oc2c(C)c(OCC(=O)N[C@@H](Cc3ccccc3)C(=O)O)ccc12,.,.,.,53,/,Mtb FBA confirm=+;GDH-TPI counter-2=+
CSc1nc(-c2ccccc2)cc(C(F)(F)F)c1C#N,.,.,.,.,/,
CCc1cc(C(=O)N2CCN(C(=O)c3ccccc3)CC2)sc1C,.,.,.,.,.,
Cc1ccn2cc(CCNC(=O)CC(C)(C)C)nc2c1,.,.,.,27,/,Mtb FBA confirm=45;GDH-TPI counter-2=29
COc1cc(NC(=O)COc2cc(C)cc3oc(=O)c(C)c(C)c23)cc(OC)c1OC,.,.,.,.,/,
CCCc1cc(=O)oc2c(CN(CC)CC)c(O)c(Cl)cc12,.,.,.,/,/,
Cc1cc(N2CCC(C)CC2)nc2ccc(N3C(=O)CCC3=O)cc12,.,.,.,59,.,Mtb FBA confirm=98;GDH-TPI counter-2=79
CCn1c(N)nc2ccccc21,.,.,.,.,/,
Cc1cc(=O)oc2cc(OC(C)C(=O)O)c(Cl)cc12 (stereo not drawn),.,.,.,32,/,Mtb FBA confirm=.;GDH-TPI counter-2=.
COCc1cccc(-c2csc(C(O)c3ccc(F)c(OC)c3)n2)c1 (stereo not drawn),.,.,.,.,/,
CCOC(=O)C1=C(C)NC(SC)=NC1c1ccc(OC)cc1 (stereo not drawn),.,.,.,.,.,
COc1ccc(/C=C/c2c(-c3ccc(OC)cc3)oc3cccnc23)cc1,.,.,.,41,/,Mtb FBA confirm=.;GDH-TPI counter-2=.
CCOC(=O)CSc1nc(C)cc(C)c1C#N,17,.,.,.,.,
COc1ccc(CCC(=O)Nc2ccc3c(c2)OCO3)cc1OC,.,.,.,.,/,
C[C@@H]1CN(c2ccc(N3CCN(C(=O)OC(C)(C)C)C[C@H]3C)cc2C#N)C[C@H](C)O1,/,.,/,/,/,
CCC1CN(C(=O)NCc2cccc(OC)c2)c2cc(Cl)ccc2O1 (stereo not drawn),.,.,.,.,/,
CCCCNC(=O)C1CCN(S(=O)(=O)c2c(C)noc2/C=C\c2ccc(OC)cc2)CC1,.,.,.,.,/,
O=C(CCC(=O)OCc1cccc([N+](=O)[O-])c1)Nc1ccc(F)cc1,.,.,.,.,/,
CCn1c(NC(C)=O)nc2ccccc21,.,.,.,.,/,
O=C(CS(=O)(=O)c1ccccc1)c1cc2ccccc2oc1=O,.,/,.,.,/,
COc1ccccc1CNC(=O)c1ccc(S(=O)(=O)N(C)c2ccccc2)cc1,.,.,.,.,.,

# Source: PubChem BioAssay (several laboratories)
